# Tests used:
# Assay in all cases: DAPPL (digital affinity profiling via proximity ligation, sequencing); 10 mM Tris-HCl pH 7.5, 50 mM NaCl, 1 mM DTT, 4% glycerol, room temperature, 30 min; GST-TFs on glutathione beads, 16-mer random dsDNA library, 0.1% formaldehyde crosslink after washing; high values mean tight binding
# FLI1 = target: T1, FLI1 (Homo sapiens, UniProt Q01543 1-452); details: protein: recombinant; tags: N-terminal GST; dsDNA, one strand shown
# T1 sequence: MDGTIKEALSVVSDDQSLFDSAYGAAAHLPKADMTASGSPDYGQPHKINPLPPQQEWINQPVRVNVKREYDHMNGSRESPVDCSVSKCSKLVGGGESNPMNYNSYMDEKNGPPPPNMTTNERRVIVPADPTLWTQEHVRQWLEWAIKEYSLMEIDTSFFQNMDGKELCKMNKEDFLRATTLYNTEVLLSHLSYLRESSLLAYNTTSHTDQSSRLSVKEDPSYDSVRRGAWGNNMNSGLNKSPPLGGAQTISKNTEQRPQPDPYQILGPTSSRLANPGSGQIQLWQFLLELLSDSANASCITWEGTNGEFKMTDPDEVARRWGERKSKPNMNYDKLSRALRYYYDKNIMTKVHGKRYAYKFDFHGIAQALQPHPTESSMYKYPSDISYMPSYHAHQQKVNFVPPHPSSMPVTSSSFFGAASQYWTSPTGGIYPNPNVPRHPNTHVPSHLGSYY
# How it was run: (§1)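 A tag-only sample was pooled with DNA-barcoded human transcription factors that had been expressed in yeast as GST fusions and captured on glutathione beads. The pools were incubated for 30 min at room temperature with 200 nmole of a random double-stranded 16-mer DNA library in Tris/NaCl/DTT/glycerol buffer, then washed, crosslinked with 0.1% formaldehyde, proximity-ligated (BsaI/T4 ligase, 1 h, 37 °C), PCR-amplified and sequenced on an Illumina NextSeq500. Binding signal is each hexamer's read frequency for a factor divided by its frequency for the tag-only sample.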
# ELK1 = target: T2, ELK1 (Homo sapiens, UniProt P19419 1-428); details: protein: recombinant; tags: N-terminal GST; dsDNA, one strand shown
# T2 sequence: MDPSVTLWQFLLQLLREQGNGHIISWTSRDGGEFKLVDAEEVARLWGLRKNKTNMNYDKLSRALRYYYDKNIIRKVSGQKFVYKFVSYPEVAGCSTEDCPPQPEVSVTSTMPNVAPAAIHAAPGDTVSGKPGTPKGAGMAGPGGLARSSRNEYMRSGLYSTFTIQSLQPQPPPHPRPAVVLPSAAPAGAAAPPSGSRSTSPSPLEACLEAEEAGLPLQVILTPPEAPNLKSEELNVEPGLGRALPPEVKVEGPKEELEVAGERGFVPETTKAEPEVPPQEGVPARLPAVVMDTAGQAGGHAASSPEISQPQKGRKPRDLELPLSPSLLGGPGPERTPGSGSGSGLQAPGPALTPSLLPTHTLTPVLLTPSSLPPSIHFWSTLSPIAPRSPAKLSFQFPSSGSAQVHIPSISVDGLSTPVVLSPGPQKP
# How it was run: as §1
# GABPA = target: T3, GABPA (Homo sapiens, UniProt Q06546 1-454); details: protein: recombinant; tags: N-terminal GST; dsDNA, one strand shown
# T3 sequence: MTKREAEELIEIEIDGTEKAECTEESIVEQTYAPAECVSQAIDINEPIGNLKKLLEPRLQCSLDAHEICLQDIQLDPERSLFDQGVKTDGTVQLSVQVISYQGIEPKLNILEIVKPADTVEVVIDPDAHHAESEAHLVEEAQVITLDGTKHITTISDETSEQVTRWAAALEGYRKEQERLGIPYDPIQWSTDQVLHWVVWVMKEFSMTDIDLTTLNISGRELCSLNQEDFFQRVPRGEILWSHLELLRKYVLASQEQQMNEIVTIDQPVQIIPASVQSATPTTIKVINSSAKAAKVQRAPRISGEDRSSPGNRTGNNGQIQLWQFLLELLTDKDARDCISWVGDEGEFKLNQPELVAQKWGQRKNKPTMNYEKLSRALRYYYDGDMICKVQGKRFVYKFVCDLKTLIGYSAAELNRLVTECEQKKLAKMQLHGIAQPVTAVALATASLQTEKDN
# How it was run: as §1
# ERG = target: T4, ERG (Homo sapiens, UniProt P11308 1-479); details: protein: recombinant; tags: N-terminal GST; dsDNA, one strand shown
# T4 sequence: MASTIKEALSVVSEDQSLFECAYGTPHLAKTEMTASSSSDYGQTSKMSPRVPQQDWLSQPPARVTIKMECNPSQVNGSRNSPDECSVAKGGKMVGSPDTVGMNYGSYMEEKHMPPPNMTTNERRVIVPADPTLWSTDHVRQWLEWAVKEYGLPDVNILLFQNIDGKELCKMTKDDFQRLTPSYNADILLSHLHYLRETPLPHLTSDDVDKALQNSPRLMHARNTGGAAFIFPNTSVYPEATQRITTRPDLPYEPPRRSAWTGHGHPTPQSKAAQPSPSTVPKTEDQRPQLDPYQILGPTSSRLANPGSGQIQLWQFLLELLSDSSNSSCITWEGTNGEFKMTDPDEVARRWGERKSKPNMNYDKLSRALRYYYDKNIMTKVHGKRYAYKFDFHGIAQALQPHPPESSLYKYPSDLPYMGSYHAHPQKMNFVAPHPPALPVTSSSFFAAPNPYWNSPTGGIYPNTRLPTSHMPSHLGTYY
# How it was run: as §1
# ELF1 = ELF1 (Homo sapiens, UniProt P32519 1-619); details: protein: recombinant; tags: N-terminal GST; dsDNA, one strand shown
# ELF1, sequence (P32519 whole entry): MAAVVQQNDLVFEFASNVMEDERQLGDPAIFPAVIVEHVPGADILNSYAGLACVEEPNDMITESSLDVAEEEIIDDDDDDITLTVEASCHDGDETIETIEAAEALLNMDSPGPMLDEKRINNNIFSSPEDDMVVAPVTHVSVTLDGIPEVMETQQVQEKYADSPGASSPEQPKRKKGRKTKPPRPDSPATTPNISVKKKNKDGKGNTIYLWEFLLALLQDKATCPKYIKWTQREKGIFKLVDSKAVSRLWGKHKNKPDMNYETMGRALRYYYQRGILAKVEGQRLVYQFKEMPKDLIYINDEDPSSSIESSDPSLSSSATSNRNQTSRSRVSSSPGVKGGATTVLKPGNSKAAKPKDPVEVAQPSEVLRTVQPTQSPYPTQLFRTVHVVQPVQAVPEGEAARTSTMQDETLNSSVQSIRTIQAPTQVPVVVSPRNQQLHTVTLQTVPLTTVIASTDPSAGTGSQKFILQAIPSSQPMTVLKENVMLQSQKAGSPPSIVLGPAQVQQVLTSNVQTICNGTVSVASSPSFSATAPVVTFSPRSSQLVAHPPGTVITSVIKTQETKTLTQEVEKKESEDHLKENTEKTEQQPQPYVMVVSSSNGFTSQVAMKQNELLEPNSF
# How it was run: as §1
# EHF = target: T5, EHF (Homo sapiens, UniProt Q9NZC4 1-300); details: protein: recombinant; tags: N-terminal GST; dsDNA, one strand shown
# T5 sequence: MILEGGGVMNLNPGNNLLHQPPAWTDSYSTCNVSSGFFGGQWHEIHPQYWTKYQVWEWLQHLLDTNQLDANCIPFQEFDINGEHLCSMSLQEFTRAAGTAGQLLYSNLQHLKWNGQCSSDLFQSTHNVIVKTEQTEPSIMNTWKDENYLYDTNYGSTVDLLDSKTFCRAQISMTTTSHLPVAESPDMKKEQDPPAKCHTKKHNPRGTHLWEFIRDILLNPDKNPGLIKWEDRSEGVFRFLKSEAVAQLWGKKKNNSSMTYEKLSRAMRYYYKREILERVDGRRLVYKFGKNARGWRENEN
# How it was run: as §1
# SPI1 = SPI1 (Homo sapiens, UniProt P17947 1-270); details: protein: recombinant; tags: N-terminal GST; dsDNA, one strand shown
# How it was run: as §1
# SPIB = SPIB (Homo sapiens, UniProt Q01892 1-262); details: protein: recombinant; tags: N-terminal GST; dsDNA, one strand shown
# SPIB, sequence (Q01892 whole entry): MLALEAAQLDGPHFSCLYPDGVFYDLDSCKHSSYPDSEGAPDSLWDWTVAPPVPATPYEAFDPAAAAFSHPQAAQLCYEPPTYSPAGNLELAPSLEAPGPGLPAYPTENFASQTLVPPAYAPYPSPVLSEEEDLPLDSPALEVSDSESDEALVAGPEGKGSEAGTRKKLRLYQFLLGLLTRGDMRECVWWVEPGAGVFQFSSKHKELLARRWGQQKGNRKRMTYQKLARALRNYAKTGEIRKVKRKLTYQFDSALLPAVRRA
# How it was run: as §1
# ELK3 = target: T6, ELK3 (Homo sapiens, UniProt P41970 1-407); details: protein: recombinant; tags: N-terminal GST; dsDNA, one strand shown
# T6 sequence: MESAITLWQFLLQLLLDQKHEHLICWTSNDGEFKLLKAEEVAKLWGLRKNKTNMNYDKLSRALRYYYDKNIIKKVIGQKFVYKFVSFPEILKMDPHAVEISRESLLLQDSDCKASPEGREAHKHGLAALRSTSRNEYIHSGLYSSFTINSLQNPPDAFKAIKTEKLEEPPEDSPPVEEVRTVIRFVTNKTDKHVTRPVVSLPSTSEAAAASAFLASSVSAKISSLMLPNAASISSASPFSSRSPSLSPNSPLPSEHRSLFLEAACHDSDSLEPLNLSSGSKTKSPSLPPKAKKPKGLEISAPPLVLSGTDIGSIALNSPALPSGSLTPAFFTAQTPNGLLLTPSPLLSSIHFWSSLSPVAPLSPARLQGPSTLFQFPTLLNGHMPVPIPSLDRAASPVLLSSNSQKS
# How it was run: as §1
# FEV = target: T7, FEV (Homo sapiens, UniProt Q99581 1-238); details: protein: recombinant; tags: N-terminal GST; dsDNA, one strand shown
# T7 sequence: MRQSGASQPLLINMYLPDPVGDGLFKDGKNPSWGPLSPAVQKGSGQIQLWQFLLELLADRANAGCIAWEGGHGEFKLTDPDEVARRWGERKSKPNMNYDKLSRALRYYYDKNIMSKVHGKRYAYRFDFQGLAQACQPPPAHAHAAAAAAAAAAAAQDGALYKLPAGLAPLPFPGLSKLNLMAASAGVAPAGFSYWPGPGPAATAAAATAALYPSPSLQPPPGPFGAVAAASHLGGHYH
# How it was run: as §1
# ETV5 = ETV5 (Homo sapiens, UniProt P41161 1-510); details: protein: recombinant; tags: N-terminal GST; dsDNA, one strand shown
# ETV5, sequence (P41161 whole entry): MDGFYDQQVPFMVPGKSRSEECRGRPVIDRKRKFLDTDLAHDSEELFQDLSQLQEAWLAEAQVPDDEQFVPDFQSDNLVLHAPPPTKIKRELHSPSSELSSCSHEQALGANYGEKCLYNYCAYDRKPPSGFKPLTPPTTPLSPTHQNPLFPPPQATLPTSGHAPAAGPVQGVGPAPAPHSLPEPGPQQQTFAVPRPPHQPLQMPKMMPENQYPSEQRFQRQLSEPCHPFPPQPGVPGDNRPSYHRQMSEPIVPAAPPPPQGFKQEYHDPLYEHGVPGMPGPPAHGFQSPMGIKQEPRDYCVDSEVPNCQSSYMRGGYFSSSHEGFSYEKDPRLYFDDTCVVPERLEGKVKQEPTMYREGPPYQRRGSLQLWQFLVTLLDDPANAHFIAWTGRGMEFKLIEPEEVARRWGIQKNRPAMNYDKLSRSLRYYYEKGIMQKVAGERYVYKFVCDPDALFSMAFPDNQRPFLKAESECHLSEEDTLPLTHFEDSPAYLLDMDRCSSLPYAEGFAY
# How it was run: as §1
# HSF1 = HSF1 (Homo sapiens, UniProt Q00613 1-529); details: protein: recombinant; tags: N-terminal GST; chain copies: 3; dsDNA, one strand shown
# HSF1, sequence (Q00613 whole entry): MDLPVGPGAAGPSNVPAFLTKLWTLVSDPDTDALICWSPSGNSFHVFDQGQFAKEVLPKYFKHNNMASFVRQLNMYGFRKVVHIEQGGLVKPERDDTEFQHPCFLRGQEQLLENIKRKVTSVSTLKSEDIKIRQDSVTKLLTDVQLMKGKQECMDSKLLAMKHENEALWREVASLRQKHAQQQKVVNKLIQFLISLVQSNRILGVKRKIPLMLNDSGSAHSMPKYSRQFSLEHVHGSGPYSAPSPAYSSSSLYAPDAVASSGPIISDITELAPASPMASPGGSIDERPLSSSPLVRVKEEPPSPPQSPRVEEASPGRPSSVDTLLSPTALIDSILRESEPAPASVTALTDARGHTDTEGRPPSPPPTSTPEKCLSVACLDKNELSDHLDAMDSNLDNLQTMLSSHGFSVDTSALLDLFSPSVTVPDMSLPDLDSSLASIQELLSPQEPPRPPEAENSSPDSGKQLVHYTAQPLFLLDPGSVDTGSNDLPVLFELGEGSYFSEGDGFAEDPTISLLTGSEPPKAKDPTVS
# How it was run: as §1
# ELF4 = ELF4 (Homo sapiens, UniProt Q99607 1-663); details: protein: recombinant; tags: N-terminal GST; dsDNA, one strand shown
# ELF4, sequence (Q99607 whole entry): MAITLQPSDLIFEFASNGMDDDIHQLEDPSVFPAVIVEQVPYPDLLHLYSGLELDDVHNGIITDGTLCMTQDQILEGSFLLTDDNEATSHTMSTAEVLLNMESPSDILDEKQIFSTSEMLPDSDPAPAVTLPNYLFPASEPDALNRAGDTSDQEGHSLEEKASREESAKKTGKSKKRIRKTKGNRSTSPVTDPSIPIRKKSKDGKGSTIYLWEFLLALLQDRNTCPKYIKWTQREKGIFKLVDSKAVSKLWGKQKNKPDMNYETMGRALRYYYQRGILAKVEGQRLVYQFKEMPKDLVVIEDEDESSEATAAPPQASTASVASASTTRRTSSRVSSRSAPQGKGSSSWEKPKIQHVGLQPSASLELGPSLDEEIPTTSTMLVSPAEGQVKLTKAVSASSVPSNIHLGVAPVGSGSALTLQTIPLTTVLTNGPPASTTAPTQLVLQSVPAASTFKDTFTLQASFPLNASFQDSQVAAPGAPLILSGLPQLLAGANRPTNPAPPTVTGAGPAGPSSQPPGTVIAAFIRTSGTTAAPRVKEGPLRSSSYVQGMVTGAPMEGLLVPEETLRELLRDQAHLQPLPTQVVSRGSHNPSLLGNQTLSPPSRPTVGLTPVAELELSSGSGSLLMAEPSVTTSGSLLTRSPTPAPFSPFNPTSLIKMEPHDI
# How it was run: as §1
# ELK4 = target: T8, ELK4 (Homo sapiens, UniProt P28324-2 1-405); details: protein: recombinant; tags: N-terminal GST; dsDNA, one strand shown
# T8 sequence: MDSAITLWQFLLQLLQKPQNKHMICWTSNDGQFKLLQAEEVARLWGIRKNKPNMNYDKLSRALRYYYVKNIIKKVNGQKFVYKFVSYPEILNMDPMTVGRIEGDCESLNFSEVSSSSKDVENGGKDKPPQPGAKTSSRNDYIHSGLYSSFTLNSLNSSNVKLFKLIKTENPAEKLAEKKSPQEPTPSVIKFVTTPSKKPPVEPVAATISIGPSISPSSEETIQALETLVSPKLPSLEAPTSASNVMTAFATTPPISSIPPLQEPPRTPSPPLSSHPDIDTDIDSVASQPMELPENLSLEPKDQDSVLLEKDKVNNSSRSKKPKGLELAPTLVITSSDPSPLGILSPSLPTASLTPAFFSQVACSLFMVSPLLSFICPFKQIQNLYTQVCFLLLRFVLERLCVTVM
# How it was run: as §1
# ETV2 = target: T9, ETV2 (Homo sapiens, UniProt O00321 1-342); details: protein: recombinant; tags: N-terminal GST; dsDNA, one strand shown
# T9 sequence: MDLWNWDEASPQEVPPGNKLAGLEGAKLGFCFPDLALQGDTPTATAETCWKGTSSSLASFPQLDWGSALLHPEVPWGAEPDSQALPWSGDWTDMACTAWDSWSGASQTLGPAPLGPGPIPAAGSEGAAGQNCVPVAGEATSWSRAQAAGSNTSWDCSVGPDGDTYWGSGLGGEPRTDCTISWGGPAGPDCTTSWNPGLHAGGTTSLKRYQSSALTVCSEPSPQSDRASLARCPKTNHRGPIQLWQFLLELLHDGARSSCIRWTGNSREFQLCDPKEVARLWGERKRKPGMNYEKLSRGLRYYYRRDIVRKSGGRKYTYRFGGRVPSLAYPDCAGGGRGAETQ
# How it was run: as §1
# ELF3 = target: T10, ELF3 (Homo sapiens, UniProt P78545 1-371); details: protein: recombinant; tags: N-terminal GST; dsDNA, one strand shown
# T10 sequence: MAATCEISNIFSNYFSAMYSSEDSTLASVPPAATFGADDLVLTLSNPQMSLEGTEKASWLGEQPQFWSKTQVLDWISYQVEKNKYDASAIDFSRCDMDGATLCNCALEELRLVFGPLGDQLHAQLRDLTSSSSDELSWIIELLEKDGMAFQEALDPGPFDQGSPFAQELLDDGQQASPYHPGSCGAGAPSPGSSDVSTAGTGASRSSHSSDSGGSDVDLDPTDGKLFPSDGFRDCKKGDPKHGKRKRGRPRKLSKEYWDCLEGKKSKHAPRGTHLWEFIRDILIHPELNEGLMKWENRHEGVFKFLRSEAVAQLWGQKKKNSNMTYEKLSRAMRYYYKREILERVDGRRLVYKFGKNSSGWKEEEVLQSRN
# How it was run: as §1
# CRX = CRX (Homo sapiens, UniProt O43186 1-299); details: protein: recombinant; tags: N-terminal GST; dsDNA, one strand shown
# CRX, sequence (O43186 whole entry): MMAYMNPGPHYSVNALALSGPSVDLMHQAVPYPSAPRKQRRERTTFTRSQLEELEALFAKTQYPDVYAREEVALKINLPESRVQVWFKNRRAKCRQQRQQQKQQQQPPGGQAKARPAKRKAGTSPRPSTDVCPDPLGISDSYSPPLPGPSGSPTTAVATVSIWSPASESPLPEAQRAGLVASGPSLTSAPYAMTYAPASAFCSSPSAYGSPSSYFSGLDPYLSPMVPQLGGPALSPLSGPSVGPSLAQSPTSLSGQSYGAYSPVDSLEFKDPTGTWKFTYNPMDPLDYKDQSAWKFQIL
# How it was run: as §1
# ETV1 = ETV1 (Homo sapiens, UniProt P50549 1-477); details: protein: recombinant; tags: N-terminal GST; dsDNA, one strand shown
# ETV1, sequence (P50549 whole entry): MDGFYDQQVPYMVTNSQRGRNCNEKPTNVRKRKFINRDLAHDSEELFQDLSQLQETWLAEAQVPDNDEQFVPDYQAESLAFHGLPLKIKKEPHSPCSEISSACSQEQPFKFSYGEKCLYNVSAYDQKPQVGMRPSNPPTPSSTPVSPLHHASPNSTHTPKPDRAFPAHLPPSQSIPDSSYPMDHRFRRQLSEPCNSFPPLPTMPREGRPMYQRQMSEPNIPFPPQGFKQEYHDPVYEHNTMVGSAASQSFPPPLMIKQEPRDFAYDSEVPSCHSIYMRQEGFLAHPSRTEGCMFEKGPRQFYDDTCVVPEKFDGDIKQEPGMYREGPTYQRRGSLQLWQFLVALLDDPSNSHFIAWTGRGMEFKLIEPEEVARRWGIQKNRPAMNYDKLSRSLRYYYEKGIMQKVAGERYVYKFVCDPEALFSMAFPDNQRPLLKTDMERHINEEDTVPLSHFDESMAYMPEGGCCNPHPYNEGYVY
# How it was run: as §1
sequence,measurement,setting,value
TAAAGA,binding signal,FLI1,"1.11 fold enrichment (6-mer frequency, TF over GST control)"
same,binding signal,ELK1,"1.04 fold enrichment (6-mer frequency, TF over GST control)"
same,binding signal,GABPA,"1.14 fold enrichment (6-mer frequency, TF over GST control)"
same,binding signal,ERG,"1.14 fold enrichment (6-mer frequency, TF over GST control)"
same,binding signal,ELF1,"1.14 fold enrichment (6-mer frequency, TF over GST control)"
same,binding signal,EHF,"1.07 fold enrichment (6-mer frequency, TF over GST control)"
same,binding signal,SPI1,"1.12 fold enrichment (6-mer frequency, TF over GST control)"
same,binding signal,SPIB,"1.11 fold enrichment (6-mer frequency, TF over GST control)"
same,binding signal,ELK3,"1.07 fold enrichment (6-mer frequency, TF over GST control)"
same,binding signal,FEV,"1.09 fold enrichment (6-mer frequency, TF over GST control)"
same,binding signal,ETV5,"1.07 fold enrichment (6-mer frequency, TF over GST control)"
same,binding signal,HSF1,"1.56 fold enrichment (6-mer frequency, TF over GST control)"
same,binding signal,ELF4,"1.07 fold enrichment (6-mer frequency, TF over GST control)"
same,binding signal,ELK4,"1.11 fold enrichment (6-mer frequency, TF over GST control)"
same,binding signal,ETV2,"1.13 fold enrichment (6-mer frequency, TF over GST control)"
same,binding signal,ELF3,"1.2 fold enrichment (6-mer frequency, TF over GST control)"
same,binding signal,CRX,"1.85 fold enrichment (6-mer frequency, TF over GST control)"
same,binding signal,ETV1,"1.11 fold enrichment (6-mer frequency, TF over GST control)"

# Source: paper PMC7862700, “An all-to-all approach to the identification of sequence-specific readers for epigenetic DNA modifications on cytosine”
